Test results published in the supplement of paper PMC8728848.
This excerpt belongs to a sample that is enriched for the strongest signals.

Tests used:
Assay in all cases: glycan array binding signal (z-score within array); higher = stronger binding
Conditions in all cases: glycan notation: IUPAC condensed, linker removed
[1] = biological target: Fuc(a1-2)Gal(b1-4)Fuc(a1-3)]GlcNAc(b1-2)Man(a1-3)[Fuc(a1-2)Gal(b1-4)[Fuc(a1-3)]GlcNAc(b1-2)Man(a1-6)]Man(b1-4)GlcNAc(b1-4)GlcNAc
Summary of the method: (§1)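 Columns mapping to the same glycan were averaged after glycan names were converted to IUPAC-condensed notation. The data come from 3228 arrays in the Consortium for Functional Glycomics database, limited to those with an available protein sequence. Binding is reported as a within-array Z-score averaged across arrays of one protein sequence and across linkers.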

[2] = biological target: Fuc(a1-2)Gal(b1-4)GlcNAc(b1-2)Man(a1-3)[Fuc(a1-2)Gal(b1-4)GlcNAc(b1-2)Man(a1-6)]Man(b1-4)GlcNAc(b1-4)[Fuc(a1-6)]GlcNAc
Summary of the method: as §1

[3] = biological target: Fuc(a1-2)Gal(b1-4)[Fuc(a1-3)]GlcNAc(b1-2)[Fuc(a1-2)Gal(b1-4)[Fuc(a1-3)]GlcNAc(b1-4)]Man(a1-3)[Fuc(a1-2)Gal(b1-4)[Fuc(a1-3)]GlcNAc(b1-2)Man(a1-6)]Man(b1-4)GlcNAc(b1-4)GlcNAc
Summary of the method: as §1

[4] = biological target: Fuc(a1-2)Gal(b1-4)[Fuc(a1-3)]GlcNAc(b1-3)Gal(b1-4)[Fuc(a1-3)]GlcNAc(b1-3)Gal(b1-4)[Fuc(a1-3)]GlcNAc
Summary of the method: as §1

[5] = biological target: Fuc(a1-2)Gal(b1-4)[Fuc(a1-3)]GlcNAc(b1-3)GalNAc
Summary of the method: as §1

[6] = biological target: Fuc(a1-2)Gal3S(b1-4)GlcNAc
Summary of the method: as §1

[7] = biological target: Fuc(a1-2)[Gal(a1-3)]Gal(b1-3)GalNAc
Summary of the method: as §1

[8] = biological target: Fuc(a1-2)[Gal(a1-3)]Gal(b1-3)GlcNAc(b1-2)Man(a1-3)[Fuc(a1-2)[Gal(a1-3)]Gal(b1-3)GlcNAc(b1-2)Man(a1-6)]Man(b1-4)GlcNAc(b1-4)[Fuc(a1-6)]GlcNAc
Summary of the method: as §1

[9] = biological target: Fuc(a1-2)[Gal(a1-3)]Gal(b1-4)GlcNAc
Summary of the method: as §1

[10] = biological target: Fuc(a1-2)[Gal(a1-4)]Gal(b1-4)GlcNAc
Summary of the method: as §1

[11] = biological target: Fuc(a1-2)[GalNAc(a1-3)]Gal(b1-4)GlcNAc(b1-3)Gal(b1-4)GlcNAc(b1-3)Gal(b1-4)GlcNAc
Summary of the method: as §1

[12] = biological target: Gal(b1-3)GalNAc(b1-4)[Neu5Ac(a2-3)]Gal(b1-4)Glc
Summary of the method: as §1

[13] = biological target: Gal(b1-3)[Neu5Ac(b2-6)]GalNAc
Summary of the method: as §1

[14] = biological target: Gal(b1-4)GlcNAc(b1-2)Man(a1-3)[Gal(b1-4)GlcNAc(b1-2)Man(a1-6)][GlcNAc(b1-4)]Man(b1-4)GlcNAc(b1-4)[Fuc(a1-6)]GlcNAc
Summary of the method: as §1

[15] = biological target: Gal(b1-4)GlcNAc(b1-3)Gal(b1-4)GlcNAc(b1-2)Man(a1-3)[Gal(b1-4)GlcNAc(b1-3)Gal(b1-4)GlcNAc(b1-2)Man(a1-6)]Man(b1-4)GlcNAc(b1-4)GlcNAc
Summary of the method: as §1

[16] = biological target: Gal(b1-4)GlcNAc(b1-3)Gal(b1-4)GlcNAc(b1-2)Man(a1-3)[Gal(b1-4)GlcNAc(b1-3)Gal(b1-4)GlcNAc(b1-2)Man(a1-6)]Man(b1-4)GlcNAc(b1-4)[Fuc(a1-6)]GlcNAc
Summary of the method: as §1

[17] = biological target: Gal3S(b1-3)GalNAc
Summary of the method: as §1

[18] = biological target: Gal3S(b1-3)[Fuc(a1-4)]GlcNAc
Summary of the method: as §1

[19] = biological target: Gal6S(b1-3)GlcNAc6S
Summary of the method: as §1

[20] = biological target: Gal6S(b1-4)Glc
Summary of the method: as §1

[21] = biological target: GalNAc3S(b1-4)GlcNAc3S
Summary of the method: as §1

[22] = biological target: Glc(b1-4)Glc
Summary of the method: as §1

[23] = biological target: GlcNAc(a1-4)Gal(b1-3)GlcNAc
Summary of the method: as §1

[24] = biological target: GlcNAc(a1-4)Gal(b1-4)GlcNAc(b1-3)Gal(b1-4)Glc
Summary of the method: as §1

[25] = biological target: GlcNAc(b1-2)[GlcNAc(b1-4)]Man(a1-3)[GlcNAc(b1-4)][GlcNAc(b1-2)[GlcNAc(b1-6)]Man(a1-6)]Man(b1-4)GlcNAc(b1-4)[Fuc(a1-6)]GlcNAc
Summary of the method: as §1

[26] = biological target: GlcNAc(b1-3)Gal(b1-4)GlcNAc(b1-2)Man(a1-3)[GlcNAc(b1-3)Gal(b1-4)GlcNAc(b1-2)Man(a1-6)]Man(b1-4)GlcNAc(b1-4)GlcNAc
Summary of the method: as §1

[27] = biological target: GlcNAc(b1-3)Gal(b1-4)GlcNAc(b1-3)Gal(b1-4)GlcNAc(b1-2)Man(a1-3)[GlcNAc(b1-3)Gal(b1-4)GlcNAc(b1-3)Gal(b1-4)GlcNAc(b1-2)Man(a1-6)]Man(b1-4)GlcNAc(b1-4)GlcNAc
Summary of the method: as §1

[28] = biological target: GlcNAc(b1-3)Gal(b1-4)GlcNAc(b1-3)Gal(b1-4)GlcNAc(b1-3)Gal(b1-4)GlcNAc(b1-2)[GlcNAc(b1-3)Gal(b1-4)GlcNAc(b1-3)Gal(b1-4)GlcNAc(b1-3)Gal(b1-4)GlcNAc(b1-6)]Man(a1-6)[GlcNAc(b1-3)Gal(b1-4)GlcNAc(b1-3)Gal(b1-4)GlcNAc(b1-3)Gal(b1-4)GlcNAc(b1-2)Man(a1-3)]Man(b1-4)GlcNAc(b1-4)[Fuc(a1-6)]GlcNAc
Summary of the method: as §1

[29] = biological target: GlcNAc(b1-4)[GlcNAc(b1-6)]GalNAc
Summary of the method: as §1

[30] = biological target: Man(a1-3)[Man(a1-6)]Man(b1-4)GlcNAc(b1-4)GlcNAc
Summary of the method: as §1

[31] = biological target: Neu5Ac(a2-3)Gal(b1-3)GalNAc(b1-4)[Neu5Ac(a2-3)]Gal(b1-4)Glc
Summary of the method: as §1

[32] = biological target: Neu5Ac(a2-3)Gal(b1-3)GalNAc6S
Summary of the method: as §1

[33] = biological target: Neu5Ac(a2-3)Gal(b1-3)GlcNAc(b1-2)Man(a1-3)[Neu5Ac(a2-3)Gal(b1-3)GlcNAc(b1-2)Man(a1-6)]Man(b1-4)GlcNAc(b1-4)GlcNAc
Summary of the method: as §1

[34] = biological target: Neu5Ac(a2-3)Gal(b1-3)[GlcNAc(b1-6)]GalNAc
Summary of the method: as §1

[35] = biological target: Neu5Ac(a2-3)Gal(b1-4)GlcNAc(b1-2)Man
Summary of the method: as §1

[36] = biological target: Neu5Ac(a2-3)Gal(b1-4)GlcNAc(b1-3)Gal(b1-4)GlcNAc(b1-3)Gal(b1-4)GlcNAc(b1-2)Man(a1-3)[Neu5Ac(a2-3)Gal(b1-4)GlcNAc(b1-3)Gal(b1-4)GlcNAc(b1-3)Gal(b1-4)GlcNAc(b1-2)Man(a1-6)]GalNAc
Summary of the method: as §1

[37] = biological target: Neu5Ac(a2-3)Gal(b1-4)GlcNAc(b1-3)Gal(b1-4)GlcNAc(b1-3)GalNAc
Summary of the method: as §1

[38] = biological target: Neu5Ac(a2-3)Gal(b1-4)GlcNAc(b1-3)Gal(b1-4)[Fuc(a1-3)]GlcNAc
Summary of the method: as §1

[39] = biological target: Neu5Ac(a2-3)Gal(b1-4)[Fuc(a1-3)]GlcNAc(b1-2)Man
Summary of the method: as §1

[40] = biological target: Neu5Ac(a2-6)Gal(b1-4)GlcNAc(b1-2)Man(a1-3)[Neu5Ac(a2-3)Gal(b1-4)GlcNAc(b1-2)Man(a1-6)]Man(b1-4)GlcNAc(b1-4)GlcNAc
Summary of the method: as §1

[41] = biological target: Neu5Ac(a2-6)Gal(b1-4)GlcNAc(b1-2)Man(a1-3)[Neu5Ac(a2-6)Gal(b1-4)GlcNAc(b1-2)Man(a1-6)]Man(b1-4)GlcNAc(b1-4)GlcNAc
Summary of the method: as §1

[42] = biological target: Neu5Ac(a2-6)Gal(b1-4)GlcNAc(b1-2)Man(a1-6)[GlcNAc(b1-2)Man(a1-3)]Man(b1-4)GlcNAc(b1-4)GlcNAc
Summary of the method: as §1

[43] = biological target: Neu5Ac(a2-6)Gal(b1-4)GlcNAc(b1-3)Gal(b1-4)GlcNAc(b1-2)Man(a1-3)[Neu5Ac(a2-6)Gal(b1-4)GlcNAc(b1-3)Gal(b1-4)GlcNAc(b1-2)Man(a1-6)]GalNAc
Summary of the method: as §1

[44] = biological target: Neu5Ac(a2-6)Gal(b1-4)GlcNAc(b1-3)Gal(b1-4)GlcNAc(b1-3)[Neu5Ac(a2-6)Gal(b1-4)GlcNAc(b1-3)Gal(b1-4)GlcNAc(b1-6)]GalNAc
Summary of the method: as §1

[45] = biological target: Neu5Ac(a2-6)GalNAc
Summary of the method: as §1

[46] = biological target: Neu5Ac(a2-6)GalNAc(b1-4)GlcNAc
Summary of the method: as §1

[47] = biological target: Neu5Ac(a2-8)Neu5Ac(a2-3)Gal(b1-4)Glc
Summary of the method: as §1

[48] = biological target: Neu5Ac(a2-8)Neu5Ac(a2-3)[GalNAc(b1-4)]Gal(b1-4)Glc
Summary of the method: as §1

B1: RsaA-N-term (Caulobacter crescentus), P35828 (protein)
chain: MAYTTAQLVTAYTNANLGKAPDAATTLTLDAYATQTQTGGLSDAAALTNTLKLVNSTTAVAIQTYQFFTGVAPSAAGLDFLVDSTTNTNDLNDAYYSKFAQENRFINFSINLATGAGAGATAFAAAYTGVSYAQTVATAYDKIIGNAVATAAGVDVAAAVAFLSRQANIDYLTAFVRANTPFTAAADIDLAVKAALIGTILNAATVSGIGGYATATAAMINDLSDGALSTDNAAGVNLFTAYPSSGVSGSTLSLTTGTDTLTGTANNDTFVAGEVAGDGSGWSHPQFEKGG
With B1 the “glycan array binding signal (z-score)” value [1] was 5.97, the “glycan array binding signal (z-score)” value [2] was 7.05 and the “glycan array binding signal (z-score)” value [3] was 2.4. The “glycan array binding signal (z-score)” value [4] was -1.26, the “glycan array binding signal (z-score)” value [5] was -0.298 and the “glycan array binding signal (z-score)” value [6] was -0.243. The “glycan array binding signal (z-score)” value [7] was -0.328, the “glycan array binding signal (z-score)” value [8] was -0.025 and the “glycan array binding signal (z-score)” value [9] was 1.14. For the same binder, the “glycan array binding signal (z-score)” value [10] was -0.479, the “glycan array binding signal (z-score)” value [11] was 0.016 and the “glycan array binding signal (z-score)” value [12] was -0.359. For the same binder, the “glycan array binding signal (z-score)” value [13] was 0.215, the “glycan array binding signal (z-score)” value [14] was -0.708 and the “glycan array binding signal (z-score)” value [15] was 3.15. For the same binder, the “glycan array binding signal (z-score)” value [16] was 2.39, the “glycan array binding signal (z-score)” value [17] was 1.7 and the “glycan array binding signal (z-score)” value [18] was -0.524. The “glycan array binding signal (z-score)” value [19] was 3.01, the “glycan array binding signal (z-score)” value [20] was -0.512 and the “glycan array binding signal (z-score)” value [21] was 0.081. For the same binder, the “glycan array binding signal (z-score)” value [22] was -0.512, the “glycan array binding signal (z-score)” value [23] was 0.008 and the “glycan array binding signal (z-score)” value [24] was -0.491. For the same binder, the “glycan array binding signal (z-score)” value [25] was 0.317, the “glycan array binding signal (z-score)” value [26] was 2.18 and the “glycan array binding signal (z-score)” value [27] was 2.59. The “glycan array binding signal (z-score)” value [28] was 0.217, the “glycan array binding signal (z-score)” value [29] was -0.221 and the “glycan array binding signal (z-score)” value [30] was 0.174. For the same binder, the “glycan array binding signal (z-score)” value [31] was -1.29, the “glycan array binding signal (z-score)” value [32] was 0.427 and the “glycan array binding signal (z-score)” value [33] was 7.19. The “glycan array binding signal (z-score)” value [34] was -1.21, the “glycan array binding signal (z-score)” value [35] was 2.51 and the “glycan array binding signal (z-score)” value [36] was -0.725. The “glycan array binding signal (z-score)” value [37] was -1.2, the “glycan array binding signal (z-score)” value [38] was -0.112 and the “glycan array binding signal (z-score)” value [39] was 0.103. For the same binder, the “glycan array binding signal (z-score)” value [40] was 2.79, the “glycan array binding signal (z-score)” value [41] was 0.398 and the “glycan array binding signal (z-score)” value [42] was 0.365. For the same binder, the “glycan array binding signal (z-score)” value [43] was -1.33, the “glycan array binding signal (z-score)” value [44] was -0.68 and the “glycan array binding signal (z-score)” value [45] was 2.17. For the same binder, the “glycan array binding signal (z-score)” value [46] was -0.593, the “glycan array binding signal (z-score)” value [47] was -0.815 and the “glycan array binding signal (z-score)” value [48] was -0.001.
